GSIS activator = primary screen for activators of insulin secretion dependent on glucose, INS-1E cells, GLuc reporter luminescence | AID 743287 | activation, % at 16.6 µM | 0.61% of 370,000 active | INS-1E GLuc reporter insulin secretion, 2-3 h;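 active = lowest replicate activation of at least 40%, so every replicate reaches that level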;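 also: 0% = median of neutral control wells and 100% = median of IBMX positive control wells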
CendR NRP1 mod = modulators of CendR peptide binding to human neuropilin-1 | O14786 | FAM-RPARPAR peptide binding to NRP-1, fluorescence polarization | inhibition, % at 25 µM | 0.85% of 360,000 active;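 active = inhibition or corrected inhibition above about 18%, plus a signal ratio from 0.5 to 1.5, limit read from the data, passing the limit was not always enough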
hiPSC survival = hiPSC single-cell survival enhancement; ATPlite luminescence; 100% = ROCK inhibitor wells, 0% = DMSO; survival enhancement, % at 20 µM; 0.044% of 360,000 active; AID 602274; in the data active = survival enhancement above about 18%;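 also: cells exposed to compounds for 16 hours before the ATP read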
ARNT-TACC3 inh = disruptors of human ARNT/TACC3 interaction; inhibition, % at 9.99 µM; AlphaScreen His-ARNT PAS-B/GST-TACC3 binding, luminescence; TACC3 fragment carries E629A point mutation; Q9Y6A5; 0.66% of 390,000 active; AID 623870;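 active = mean inhibition of replicates at least 50% and at least half of replicates each reaching 50%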;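 also: 0% = complete ARNT plus TACC3 wells and 100% = ARNT alone without TACC3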
ABCB6 inh 2 = inhibitors of human ABC transporter ABCB6. 0.19% of 360,000 active. K562-ABCB6 porphyrin accumulation, flow cytometry, 1 h; hits give low values. Q9NP58. fluorescence ratio to DMSO, % at 10 µM. AID 602162;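 active = fluorescence ratio to DMSO below 75%, the collection mean minus 3 SD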;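 also: signal is porphyrin accumulated inside mitochondria; 100% equals median channel fluorescence of DMSO control wells; lower ratio means ABCB6 inhibition with less porphyrin fluorescence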
Target sequence (Q9NP58 whole entry, looked up): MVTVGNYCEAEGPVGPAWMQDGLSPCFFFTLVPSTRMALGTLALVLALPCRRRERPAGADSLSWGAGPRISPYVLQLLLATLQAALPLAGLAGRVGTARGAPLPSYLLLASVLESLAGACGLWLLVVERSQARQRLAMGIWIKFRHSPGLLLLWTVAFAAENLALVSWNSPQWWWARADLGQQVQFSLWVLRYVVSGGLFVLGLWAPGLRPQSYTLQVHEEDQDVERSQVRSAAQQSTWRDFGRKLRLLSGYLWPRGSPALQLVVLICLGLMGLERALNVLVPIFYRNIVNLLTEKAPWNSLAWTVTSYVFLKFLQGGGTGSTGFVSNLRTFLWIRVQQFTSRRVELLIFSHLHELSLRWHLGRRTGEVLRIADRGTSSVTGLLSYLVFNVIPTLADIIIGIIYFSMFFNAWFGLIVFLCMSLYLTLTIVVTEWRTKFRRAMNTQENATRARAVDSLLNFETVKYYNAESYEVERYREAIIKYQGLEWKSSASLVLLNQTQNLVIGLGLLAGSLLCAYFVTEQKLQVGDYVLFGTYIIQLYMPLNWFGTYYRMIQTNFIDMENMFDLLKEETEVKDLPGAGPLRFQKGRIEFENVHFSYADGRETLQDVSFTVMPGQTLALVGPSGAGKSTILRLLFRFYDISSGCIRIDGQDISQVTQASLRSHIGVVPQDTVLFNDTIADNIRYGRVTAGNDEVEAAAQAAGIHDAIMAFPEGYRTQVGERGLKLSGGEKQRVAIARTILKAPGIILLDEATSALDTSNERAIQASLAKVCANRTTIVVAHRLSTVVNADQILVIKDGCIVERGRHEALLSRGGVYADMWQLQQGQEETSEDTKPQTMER
ARNT Alpha ctr-1 = interferes with AlphaScreen signal, flagging false ARNT-TACC3 hits | 50% of 1,200 active | shares compounds with ARNT-TACC3 inh | AC50, µM (titrated, usually from 68 µM), inactives show top-dose activity change, negative = signal decrease | His-ARNT PASB-GST AlphaScreen artifact counter-screen, luminescence;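 active = every separate test run was called active for a drop in luminescence, with AC50 within twice the top valid dose, actives reach about 71 µM in these data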
ARNT Alpha ctr-2 = produces AlphaScreen artifacts in ARNT-TACC3 counter-screen. AC50, µM. AID 720564. 70% of 45 active. shares compounds with ARNT-TACC3 inh. Dual-tagged His-ARNT PASB-GST AlphaScreen artifact counter-screen;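 active = luminescence drop, with half-maximal potency fitted within twice the sample's top valid dose, cut at about 70 µM in these data; inactive = the rest, including signal moving the wrong way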
Active calls of the source: *; i = inactive; nt = not tested or not shown; + = active, no number; [ ] = dose if it differs, or a comment. Hits are enriched below; roughly 1.8% of the tested compounds scored in any of these assays.

SMILES | GSIS activator | CendR NRP1 mod | hiPSC survival | ARNT-TACC3 inh | ABCB6 inh 2 | ARNT Alpha ctr-1 | others
O=C(c1ccccn1)N1C[C@H]2[C@@H](c3ccccc31)[C@@H](CO)N2C(=O)Nc1ccccc1 | -10 | nt | nt | -1 | nt | nt
O=C(Nc1ncn[nH]1)c1ccc(Cl)cc1Cl | -1 | -3 | 0 | -5 | 102 | nt
Clc1ccc(OCc2nc(-c3ccccn3)n[nH]2)cc1 | nt | -15 | 2 | 66* | 87 | 28µM*
O=C1Nc2ccccc2C12OCCCO2 | nt | -2 | -4 | -3 | 194 | nt
O=C1O[C@H](c2ccccc2)[C@H](c2ccccc2)N2[C@H]1[C@@H](C(=O)N1CCCCCCC1)[C@]1(C(=O)Nc3ccc(C#CC4=CCCCC4)cc31)[C@H]2c1ccccc1OCCO | nt | nt | nt | 22 | nt | nt
CCC(=O)NC(c1ccc(C)cc1)c1cc([N+](=O)[O-])c2cccnc2c1O (stereo not given) | -8 | 6 | 3 | 58* | 104 | 11µM*
O=c1oc2ccccc2c(O)c1C=NCc1ccccn1 | nt | -4 | -1 | 58* | 93 | 1%
Nc1ccc2nc(-c3ccccn3)[nH]c2c1 | nt | 9 | -1 | 46* | 95 | 45µM*
CNC[C@H]1Oc2ncc(C3=CCCC3)cc2C(=O)N([C@@H](C)CO)C[C@H]1C | -4 | nt | nt | nt | nt | nt
O=C(CCC(=O)c1cccs1)OCc1nnc(-c2ccccc2)o1 | nt | -10 | 4 | 33* | 139 | 10%
CCC(=O)NC(c1ccc(C)cc1)c1ccc2cccnc2c1O (stereo not given) | nt | 2 | -1 | 35* | 98 | 28µM*
COc1ccc2c3c([nH]c2c1)[C@H](CO)N(C(=O)C1CCOCC1)CC31CCN(Cc2cccc(F)c2)CC1 | -2 | nt | nt | nt | nt | nt
CCOc1cccc(/C=N/NC(=O)c2cc(-c3cccn3C)n[nH]2)c1O | -11 | -3 | -2 | 51* | 98 | -31%
C[C@H](CO)N1C[C@H](C)[C@H](CN(C)C(=O)Cc2ccccc2)Oc2cc(-c3ccccc3)ccc2S1(=O)=O | -20 | nt | nt | 6 | nt | nt
COCCn1c(C)cc(C(=O)COC(=O)c2ccc([N+](=O)[O-])o2)c1C | -7 | -26 | -1 | 52* | 100 | -16%
CC=Cc1ccc2n(c1=O)C[C@H]1[C@H](CO)[C@@H](C(=O)NCc3ccccn3)[C@@H]2N1CC1CC1 (mixture of isomers) | -5 | nt | nt | 16 | nt | nt
CCOC(=O)c1sc2nc(C)cc(C)c2c1N | nt | 1 | -1 | -18 | 94 | nt
CCOc1cc(/C=N/NC(=O)CSc2cccc3cccnc23)ccc1O | 66* | -2 | -1 | 63* | 110 | -31%
COc1ccc(-c2[nH]ncc2/C=N\NC(=O)c2cccs2)cc1OC | 15 | 5 | 0 | 51* | 103 | -22%
O=S(=O)(N[C@@H]1CC[C@@H](CCn2cc(-c3ccccn3)nn2)O[C@H]1CO)c1cccc(F)c1 | 2 | nt | nt | 91* | nt | 60µM*
COc1cccc(CNCc2ccccn2)c1OC | nt | -18 | 2 | 61* | 98 | -5%
O=C(Nc1cccc(F)c1)c1cccnc1NCCc1ccccc1 | -26 | 5 | 1 | + | 97 | -4%
Cc1cccc(-c2ccc([C@H]3[C@H](CO)N4C(=O)CN(C(=O)CN5CCOCC5)C[C@@H]34)cc2)c1 | 35 | nt | nt | nt | nt | nt
CC1CCCN(S(=O)(=O)c2ccc(C(=O)Nc3nnc(C4CC4)o3)cc2)C1 (stereo not given) | -4 | -14 | 0 | 51* | 99 | 65µM*
C/C=C/c1ccc([C@H]2[C@@H](CO)N(Cc3ccccn3)[C@@H]2CNC(C)=O)cc1 | -2 | nt | nt | 30* | nt | -11%[42 µM]
SMILES | GSIS activator | CendR NRP1 mod | hiPSC survival | ARNT-TACC3 inh | ABCB6 inh 2 | ARNT Alpha ctr-1 | others
CCCNC(=O)N1CC2(CCN(Cc3ccc(F)cc3)CC2)c2c([nH]c3cc(OC)ccc23)[C@H]1CO | -10 | nt | nt | nt | nt | nt
COc1cccc(C(=O)OCC(=O)Nc2nnc(-c3ccccc3)o2)c1 | 23 | -12 | 0 | 42 | 93 | nt
CNC[C@H]1Oc2ccc(NC(=O)Nc3c(C)noc3C)cc2C(=O)N([C@@H](C)CO)C[C@@H]1C | 17 | nt | nt | nt | nt | nt
CCCC(=O)NC(c1ccc(N(C)C)cc1)c1ccc2cccnc2c1O (stereo not given) | nt | 7 | 0 | 60* | 102 | 18µM*
O=C(Nc1nc2ccccc2s1)c1cc(-c2ccccc2)on1 | nt | nt | nt | nt | nt | 0%[38 µM]
CC(=O)N1CC2(C1)[C@H](c1ccc(-c3ccccc3C)cc1)[C@@H](CO)N2C(=O)CC1CC1 | -8 | nt | nt | nt | nt | nt
Cc1ccc(/C=N/Nc2cn[nH]c(=O)n2)o1 | 13 | 12 | -1 | 57* | 98 | -11%
O=C(CSc1cccc2cccnc12)N/N=C/c1ccncc1 | 6 | 2 | 0 | 62* | 99 | -16%
O=C(NC1Cc2ccccc2C1)[C@H]1N[C@H]2c3cccc(=O)n3C[C@H]2[C@@H]1CO | 8 | nt | nt | + | nt | -6%[38 µM]
COC(=O)[C@]1(Cc2ccccc2)N[C@H](CN(C)C(=O)NC(C)C)[C@@H]2C(=O)N(C)C(=O)[C@@H]21 | 13 | -12 | 1 | -7 | 96 | nt
CCOC(=O)c1cc2sccc2n1CC(=O)Nc1ccc(OC)cc1OC | -13 | -5 | -1 | -3 | 106 | nt
COc1ccc([Si](C)(C)[C@@H]2[C@@H](CCO)O[C@]3(C(=O)N4c5c(cc(OC)cc53)C(C)=CC4(C)C)[C@H]2C)cc1 | nt | nt | nt | 52* | nt | 9µM*
O=C(Nc1ccc(Cl)c(C(F)(F)F)c1)[C@@H]1CC=C[C@@H]2CCN(Cc3ccc(Cl)c(Cl)c3)C(=O)[C@@H]21 | -5 | -1 | 4 | nt | 99 | nt
Cc1nnc(NC(=O)C2CCN(S(=O)(=O)c3cc([N+](=O)[O-])ccc3Cl)CC2)o1 | nt | 5 | 0 | 52* | 103 | -20%
CC(C)NC(=O)N(C)C[C@H]1Oc2ccc(N(C)C)cc2C(=O)N(C)C[C@H]1C | -1 | nt | nt | nt | nt | nt
Cc1ccsc1C(=O)OCC(=O)Nc1nnc(-c2ccccc2)o1 | -2 | -6 | 0 | 57* | 97 | 64µM*
Cc1ccc(S(=O)(=O)CCc2nnc(NC(=O)c3ccccc3)s2)cc1 | nt | nt | nt | nt | nt | nt | ARNT Alpha ctr-2=i
O=C(NCCc1ccccc1)C(c1cccs1)N(C(=O)c1csnn1)C1CC1 (stereo not given) | nt | -13 | 1 | -18 | 98 | nt
CC(C)CC(NS(=O)(=O)c1ccccc1)C(=O)O (stereo not given) | nt | 14 | 4 | -1 | 105 | nt
Cc1nnc(NC(=O)c2ccc(S(=O)(=O)N3CCCCC3)cc2)o1 | nt | nt | nt | nt | nt | nt | ARNT Alpha ctr-2=>136
COC(=O)c1ccc2[nH]c3c(c2c1)CC(C)CC3 (stereo not given) | 3 | 1 | 0 | 21* | 96 | -30%
COc1ccc2c3c(n(C)c2c1)[C@H](CO)N(C(=O)c1ccc(F)cc1)CC31CN(C(C)=O)C1 | 0 | nt | nt | nt | nt | nt
CN(C)CCCNC(=O)[C@H]1[C@H](CO)[C@H]2Cn3c(ccc(-c4cccnc4)c3=O)[C@@H]1N2C(=O)CC1CC1 | 23 | nt | nt | -11 | nt | nt
O=C1N/C(=N/c2ccccn2)SC1Cc1ccccc1 (stereo not given) | -10 | 5 | 5 | 10 | 98 | nt
